Measurements as given in PubChem BioAssay.
Inconclusive results are not listed. Calls of active or inactive are those of the source. No cut-off is given here; in the data, nearly all actives have AC50 up to about 26 µM.

assay: viability loss in pontine glioma line – cell-based, SU-DIPG-XXV, MIPE5.0, CellTiter-Glo, qHTS, dose response (AID 1347065); settings: CellTiter-Glo ATP luminescence;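 note: cells exposed to compound for 48 hours before ATP readout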

Row | Structure (SMILES) | AC50 | outcome
1 | NC(=O)c1cccc(-c2cc(Nc3ccc(OC(F)(F)F)cc3)ncn2)c1 | 20.9 µM (active) | 
2 | O=C(NO)c1cnc(NC2(c3ccccc3)CC2)nc1 | 2.95 µM (active) | 
3 | C=Cc1cc(O)cc2nc(-c3ccc(O)c(F)c3)oc12 |  | inactive
4 | COc1ncc(Nc2ncc([C@H](C)N3CCN(S(C)(=O)=O)CC3)cc2-c2nc(C)nc(N)n2)cc1F | 0.105 µM (active) | 
5 | COc1ccc(-n2cnc3cc(C(=O)N4CCCCC4)ccc32)cc1 |  | inactive
6 | C[C@@H](C(=O)Nc1ccc(Cl)cc1)C1CCC(c2ccnc3ccc(F)cc23)CC1 (stereo not given in full) |  | inactive
7 | O=C1OC(COc2ccccc2[N+](=O)[O-])CC1Cc1ccccc1 (stereo not given) |  | inactive
8 | CCS(=O)(=O)N1CCN(c2ccc(Nc3ncc(C(N)=O)c(NC4CC4)n3)cc2)CC1 | 11.8 µM (active) | 
9 | CCCCOC(=O)NS(=O)(=O)c1sc(CC(C)C)cc1-c1ccc(Cn2ccnc2)cc1 | 20.9 µM (active) | 
10 | CN1C(=O)N[C@H](Cc2c[nH]c3c(Cl)cccc23)C1=O |  | inactive
11 | CN(C)c1cc(NC(=O)CNC(C)(C)C)c(O)c2c1C[C@H]1C[C@H]3[C@H](N(C)C)C(=O)C(C(N)=O)=C(O)[C@]3(O)C(=O)C1=C2O |  | inactive
12 | CCN1C(=O)CNc2ncc(-c3ccc(-c4ncn[nH]4)nc3C)nc21 | 1.48 µM (active) | 
13 | Nc1nccc2c1ncn2[C@@H]1C=C(CO)[C@@H](O)[C@H]1O |  | inactive
14 | COCc1c(-c2ccc(NC(=O)Nc3cc(C(F)(F)F)ccc3F)c(F)c2)c2c(N)ncnn2c1CN1CCOCC1 | 0.186 µM (active) | 
15 | NC(=O)c1cnc(N[C@@H]2CCCC[C@@H]2N)nc1Nc1cccc(-n2nccn2)c1 | 5.25 µM (active) | 
